In the supplement of paper PMC10849652:
Of roughly 7,900 targets only a part is listed; those with a hit were picked by preference. About 0.6% of all pairs of compound and target were hits. A number with no mark means an inactive call.

What was measured:
Test in all cases: log2 fold change, soluble protein after heating vs DMSO (PISA); higher = thermal stabilisation; K562 cells, 10 uM, 30 min; active = over 0.2 and 3.5 SD of the protein, either way, in both replicates (recomputed)
saracatinib = compound: CN1CCN(CCOc2cc(OC3CCOCC3)c3c(Nc4c(Cl)ccc5c4OCO5)ncnc3c2)CC1 [saracatinib]
In short: (§1)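 Soluble protein was quantified by TMTpro 16plex LC-MS/MS after channel sums were equalised. It was obtained as the supernatant after 21,000xg for 90 min from pooled aliquots of K562 cells (2×10^6 cells/mL, 10 μM compound, 30 min) heated for 3 min across 48°C-58°C and extracted in PBS with 0.5% NP-40 at 4°C. Thermal stability values are relative to control samples and come from duplicates. They are given as log2 fold changes.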

sotrastaurin = compound: CN1CCN(c2nc(C3=C(c4c[nH]c5ccccc45)C(=O)NC3=O)c3ccccc3n2)CC1 [sotrastaurin]
In short: as §1

alvocidib = compound: CN1CC[C@H](c2c(O)cc(O)c3c(=O)cc(-c4ccccc4Cl)oc23)[C@H](O)C1 [alvocidib]
In short: as §1

Tubastatin A = compound: CN1CCc2c(c3ccccc3n2Cc2ccc(C(=O)NO)cc2)C1 [Tubastatin A]
In short: as §1

[1] = compound: CNC(=O)C1=CC=CC=C1NC2=NC(=NC=C2Cl)NC3=C(C=C(C=C3)N4CCOCC4)OC
In short: as §1

defactinib = compound: CNC(=O)c1ccc(Nc2ncc(C(F)(F)F)c(NCc3nccnc3N(C)S(C)(=O)=O)n2)cc1 [defactinib]
In short: as §1

rucaparib = compound: CNCc1ccc(-c2[nH]c3cc(F)cc4c3c2CCNC4=O)cc1 [rucaparib]
In short: as §1

[2] = compound: CNc1nc(-c2ccc3c(N)n[nH]c3c2)cc(N2C[C@@H](C(=O)NC3CCCCC3)CC[C@H]2C)n1
In short: as §1

encorafenib = compound: COC(=O)N[C@@H](C)CNc1nccc(-c2cn(C(C)C)nc2-c2cc(Cl)cc(NS(C)(=O)=O)c2F)n1 [encorafenib]
In short: as §1

[3] = compound: COC(=O)[C@H](CCSC)NC(=O)C1=C(C=C(C=C1)NC[C@H](CS)N)C2=CC=CC=C2
In short: as §1

[4] = compound: COC1=CC=C(C=C1)CN2C=CC3=C2C=C(C=C3)C(=O)NO
In short: as §1

filanesib = compound: CON(C)C(=O)N1N=C(c2cc(F)ccc2F)S[C@@]1(CCCN)c1ccccc1 [filanesib]
In short: as §1

zotarolimus = compound: CO[C@H]1C[C@@H]2CC[C@@H](C)[C@@](O)(O2)C(=O)C(=O)N2CCCC[C@H]2C(=O)O[C@H]([C@H](C)C[C@@H]2CC[C@H](n3cnnn3)[C@H](OC)C2)CC(=O)[C@H](C)/C=C(\C)[C@@H](O)[C@@H](OC)C(=O)[C@H](C)C[C@H](C)/C=C/C=C/C=C/1C [zotarolimus]
In short: as §1

idasanutlin = compound: COc1cc(C(=O)O)ccc1NC(=O)[C@@H]1N[C@@H](CC(C)(C)C)[C@](C#N)(c2ccc(Cl)cc2F)[C@H]1c1cccc(Cl)c1F [idasanutlin]
In short: as §1

alisertib = compound: COc1cc(Nc2ncc3c(n2)-c2ccc(Cl)cc2C(c2c(F)cccc2OC)=NC3)ccc1C(=O)O [alisertib]
In short: as §1

[5] = compound: COc1cc2nc(-c3cc(F)ccc3O)nc(N[C@@H]3CNC[C@H]3C(C)(C)O)c2cc1OC
In short: as §1

gefitinib = compound: COc1cc2ncnc(Nc3ccc(F)c(Cl)c3)c2cc1OCCCN1CCOCC1 [gefitinib]
In short: as §1

[6] = compound: COc1cccc2cc(-c3nc([C@H]4CC[C@H](C(=O)O)CC4)n4ncnc(N)c34)[nH]c12
In short: as §1

lapatinib = compound: CS(=O)(=O)CCNCc1ccc(-c2ccc3ncnc(Nc4ccc(OCc5cccc(F)c5)c(Cl)c4)c3c2)o1 [lapatinib]
In short: as §1

pictilisib = compound: CS(=O)(=O)N1CCN(Cc2cc3nc(-c4cccc5[nH]ncc45)nc(N4CCOCC4)c3s2)CC1 [pictilisib]
In short: as §1

Chain of UniProt O60271 (O60271 whole entry, looked up): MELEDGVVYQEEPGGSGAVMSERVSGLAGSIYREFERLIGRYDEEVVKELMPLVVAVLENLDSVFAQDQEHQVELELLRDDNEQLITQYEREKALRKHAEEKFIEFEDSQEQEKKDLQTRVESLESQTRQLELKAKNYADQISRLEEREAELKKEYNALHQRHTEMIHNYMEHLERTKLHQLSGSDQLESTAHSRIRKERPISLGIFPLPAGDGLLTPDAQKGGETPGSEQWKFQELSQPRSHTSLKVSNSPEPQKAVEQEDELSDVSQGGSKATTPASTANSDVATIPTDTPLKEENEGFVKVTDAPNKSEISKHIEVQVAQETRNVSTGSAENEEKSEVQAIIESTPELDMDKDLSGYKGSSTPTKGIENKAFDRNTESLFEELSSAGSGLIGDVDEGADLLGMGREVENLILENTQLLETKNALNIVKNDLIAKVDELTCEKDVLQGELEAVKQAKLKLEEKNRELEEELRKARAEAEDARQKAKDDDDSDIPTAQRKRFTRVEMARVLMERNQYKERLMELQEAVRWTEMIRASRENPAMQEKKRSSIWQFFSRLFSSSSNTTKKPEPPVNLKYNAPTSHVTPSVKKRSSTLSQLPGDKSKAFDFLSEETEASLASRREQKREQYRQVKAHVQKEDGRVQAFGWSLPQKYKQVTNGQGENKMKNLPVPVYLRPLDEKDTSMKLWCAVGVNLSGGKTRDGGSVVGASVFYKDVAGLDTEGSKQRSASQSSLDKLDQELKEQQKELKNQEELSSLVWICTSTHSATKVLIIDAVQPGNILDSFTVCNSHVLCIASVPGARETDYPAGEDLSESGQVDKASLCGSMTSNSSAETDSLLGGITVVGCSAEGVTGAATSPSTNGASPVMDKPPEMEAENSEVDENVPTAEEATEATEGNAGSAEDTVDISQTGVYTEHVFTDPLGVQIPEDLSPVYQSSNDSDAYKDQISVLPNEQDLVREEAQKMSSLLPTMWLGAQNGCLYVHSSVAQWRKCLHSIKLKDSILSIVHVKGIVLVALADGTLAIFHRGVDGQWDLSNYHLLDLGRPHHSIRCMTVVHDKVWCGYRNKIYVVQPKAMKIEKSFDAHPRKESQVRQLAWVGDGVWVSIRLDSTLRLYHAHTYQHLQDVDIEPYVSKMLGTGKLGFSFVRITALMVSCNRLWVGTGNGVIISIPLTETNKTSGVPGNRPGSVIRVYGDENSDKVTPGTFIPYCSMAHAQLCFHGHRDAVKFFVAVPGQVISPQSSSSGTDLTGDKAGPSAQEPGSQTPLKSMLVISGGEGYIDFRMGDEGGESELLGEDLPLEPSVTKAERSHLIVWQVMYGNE
Chain of UniProt Q01085 (Q01085 whole entry, looked up): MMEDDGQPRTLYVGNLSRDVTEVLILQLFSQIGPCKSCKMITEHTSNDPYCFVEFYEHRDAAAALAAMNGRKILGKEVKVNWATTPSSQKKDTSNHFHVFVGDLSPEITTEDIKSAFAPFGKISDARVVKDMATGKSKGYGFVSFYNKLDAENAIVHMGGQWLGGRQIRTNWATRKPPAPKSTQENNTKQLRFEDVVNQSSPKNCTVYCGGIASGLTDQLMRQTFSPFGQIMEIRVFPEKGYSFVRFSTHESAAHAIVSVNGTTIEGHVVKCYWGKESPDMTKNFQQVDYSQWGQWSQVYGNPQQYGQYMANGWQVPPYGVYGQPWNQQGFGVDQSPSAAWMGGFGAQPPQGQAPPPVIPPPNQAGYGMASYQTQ
Chain of UniProt O43615 (O43615 whole entry, looked up): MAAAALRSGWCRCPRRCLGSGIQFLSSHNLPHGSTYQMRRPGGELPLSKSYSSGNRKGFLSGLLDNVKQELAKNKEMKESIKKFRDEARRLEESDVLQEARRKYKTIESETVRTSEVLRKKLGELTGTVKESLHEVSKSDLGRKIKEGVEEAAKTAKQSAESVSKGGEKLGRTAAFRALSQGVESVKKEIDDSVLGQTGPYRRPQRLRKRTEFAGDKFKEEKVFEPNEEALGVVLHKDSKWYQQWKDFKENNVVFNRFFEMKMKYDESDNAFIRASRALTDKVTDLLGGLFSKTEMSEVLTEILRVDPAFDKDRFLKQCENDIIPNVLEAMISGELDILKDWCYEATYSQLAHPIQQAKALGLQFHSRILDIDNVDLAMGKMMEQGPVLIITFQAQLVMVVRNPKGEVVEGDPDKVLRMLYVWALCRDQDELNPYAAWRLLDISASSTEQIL
Chain of UniProt Q15833 (Q15833 whole entry, looked up): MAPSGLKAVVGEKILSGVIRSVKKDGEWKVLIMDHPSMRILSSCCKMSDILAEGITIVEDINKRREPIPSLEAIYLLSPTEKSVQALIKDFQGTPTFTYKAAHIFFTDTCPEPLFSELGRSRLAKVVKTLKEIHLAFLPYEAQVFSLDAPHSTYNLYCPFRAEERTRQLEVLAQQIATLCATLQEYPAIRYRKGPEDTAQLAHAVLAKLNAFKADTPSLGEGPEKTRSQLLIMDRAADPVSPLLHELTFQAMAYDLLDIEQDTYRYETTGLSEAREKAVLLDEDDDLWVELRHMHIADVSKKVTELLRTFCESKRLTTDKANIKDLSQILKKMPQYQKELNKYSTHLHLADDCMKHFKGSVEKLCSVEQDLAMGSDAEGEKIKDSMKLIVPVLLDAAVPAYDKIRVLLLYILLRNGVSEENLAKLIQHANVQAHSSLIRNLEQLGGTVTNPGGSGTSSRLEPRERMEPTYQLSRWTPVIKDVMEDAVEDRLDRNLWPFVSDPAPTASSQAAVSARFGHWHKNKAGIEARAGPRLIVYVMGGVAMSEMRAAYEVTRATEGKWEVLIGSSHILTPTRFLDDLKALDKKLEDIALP
Chain of UniProt P53597 (P53597 whole entry, looked up): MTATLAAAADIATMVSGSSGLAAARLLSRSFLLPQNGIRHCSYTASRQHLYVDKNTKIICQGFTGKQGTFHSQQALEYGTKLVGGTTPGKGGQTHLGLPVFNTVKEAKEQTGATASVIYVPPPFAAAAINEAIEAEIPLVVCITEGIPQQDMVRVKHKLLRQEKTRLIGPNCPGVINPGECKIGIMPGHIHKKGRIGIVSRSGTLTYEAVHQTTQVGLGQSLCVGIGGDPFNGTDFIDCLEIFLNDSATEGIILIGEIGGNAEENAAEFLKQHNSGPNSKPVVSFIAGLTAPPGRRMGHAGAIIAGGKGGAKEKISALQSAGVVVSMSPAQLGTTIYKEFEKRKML
Chain of UniProt Q9BSF4 (Q9BSF4 whole entry, looked up): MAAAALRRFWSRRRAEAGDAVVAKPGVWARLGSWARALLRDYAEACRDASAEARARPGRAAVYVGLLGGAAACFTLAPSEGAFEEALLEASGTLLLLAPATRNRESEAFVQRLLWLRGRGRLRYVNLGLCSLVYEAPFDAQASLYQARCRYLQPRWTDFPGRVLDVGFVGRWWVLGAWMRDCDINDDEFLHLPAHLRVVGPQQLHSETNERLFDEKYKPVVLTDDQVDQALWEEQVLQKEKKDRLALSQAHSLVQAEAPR
Chain of UniProt Q9BTW9 (Q9BTW9 whole entry, looked up): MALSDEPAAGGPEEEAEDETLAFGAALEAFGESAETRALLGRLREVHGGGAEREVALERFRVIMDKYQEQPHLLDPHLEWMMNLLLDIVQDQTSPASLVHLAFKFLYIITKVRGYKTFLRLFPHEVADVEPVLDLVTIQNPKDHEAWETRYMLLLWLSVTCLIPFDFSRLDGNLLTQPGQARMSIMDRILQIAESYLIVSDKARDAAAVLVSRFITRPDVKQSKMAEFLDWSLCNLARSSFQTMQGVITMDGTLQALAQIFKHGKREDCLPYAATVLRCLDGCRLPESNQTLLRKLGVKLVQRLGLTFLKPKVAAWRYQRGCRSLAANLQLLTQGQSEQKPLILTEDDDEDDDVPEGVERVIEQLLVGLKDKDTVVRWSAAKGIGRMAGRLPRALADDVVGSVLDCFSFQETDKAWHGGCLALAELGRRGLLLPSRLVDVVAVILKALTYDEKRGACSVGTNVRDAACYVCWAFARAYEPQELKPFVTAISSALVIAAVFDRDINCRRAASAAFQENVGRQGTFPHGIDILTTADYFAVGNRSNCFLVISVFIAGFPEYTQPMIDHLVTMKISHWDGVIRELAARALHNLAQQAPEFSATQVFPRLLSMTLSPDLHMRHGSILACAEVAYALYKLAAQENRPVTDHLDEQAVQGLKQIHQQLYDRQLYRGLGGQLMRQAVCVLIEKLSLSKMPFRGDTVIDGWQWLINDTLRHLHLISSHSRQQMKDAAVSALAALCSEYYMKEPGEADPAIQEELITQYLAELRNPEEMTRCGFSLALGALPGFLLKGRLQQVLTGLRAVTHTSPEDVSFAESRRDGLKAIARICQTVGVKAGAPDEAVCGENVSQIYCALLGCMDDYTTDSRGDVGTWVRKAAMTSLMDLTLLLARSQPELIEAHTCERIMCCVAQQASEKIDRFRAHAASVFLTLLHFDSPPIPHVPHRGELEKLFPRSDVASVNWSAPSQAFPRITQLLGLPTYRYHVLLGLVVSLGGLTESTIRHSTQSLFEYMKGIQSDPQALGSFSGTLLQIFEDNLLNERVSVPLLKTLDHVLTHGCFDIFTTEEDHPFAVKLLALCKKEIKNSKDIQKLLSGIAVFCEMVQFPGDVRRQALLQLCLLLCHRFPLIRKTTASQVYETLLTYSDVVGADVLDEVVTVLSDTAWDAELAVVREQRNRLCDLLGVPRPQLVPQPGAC
Chain of UniProt O60493 (O60493 whole entry, looked up): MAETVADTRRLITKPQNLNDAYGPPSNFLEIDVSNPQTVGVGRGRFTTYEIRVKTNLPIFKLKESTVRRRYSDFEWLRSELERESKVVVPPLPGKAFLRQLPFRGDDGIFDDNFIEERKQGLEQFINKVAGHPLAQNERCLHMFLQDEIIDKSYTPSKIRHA
Chain of UniProt Q86VD7 (Q86VD7 whole entry, looked up): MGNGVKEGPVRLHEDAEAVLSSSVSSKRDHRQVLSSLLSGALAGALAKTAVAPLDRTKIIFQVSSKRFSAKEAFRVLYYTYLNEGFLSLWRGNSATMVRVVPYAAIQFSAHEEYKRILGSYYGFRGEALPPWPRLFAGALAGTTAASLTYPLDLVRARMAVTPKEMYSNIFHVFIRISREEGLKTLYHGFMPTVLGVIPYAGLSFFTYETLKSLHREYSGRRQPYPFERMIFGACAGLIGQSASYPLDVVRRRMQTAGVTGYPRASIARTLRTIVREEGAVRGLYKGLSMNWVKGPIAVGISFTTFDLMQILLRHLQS

Target	log2 fold change (saracatinib)	log2 fold change (sotrastaurin)	log2 fold change (alvocidib)	log2 fold change (Tubastatin A)	log2 fold change [1]	log2 fold change (defactinib)	log2 fold change (rucaparib)	log2 fold change [2]	log2 fold change (encorafenib)	log2 fold change [3]	log2 fold change [4]	log2 fold change (filanesib)	log2 fold change (zotarolimus)	log2 fold change (idasanutlin)	log2 fold change (alisertib)	log2 fold change [5]	log2 fold change (gefitinib)	log2 fold change [6]	log2 fold change (lapatinib)	log2 fold change (pictilisib)
TERF2IP (UniProt Q9NYB0)	0.038	-0.065	-0.106	0.128	0.008	-0.195	-0.052	-0.016	-0.011	-0.007	-0.034	0.052	0.045	0.025	-0.032	-0.119	0.013	0.025	-0.008	-0.036
SYMPK (UniProt Q92797)	-0.058	-0.205	-0.2	0.258	0.008	-0.245	0.09	0.007	0.079	-0.022	0.069	-0.102	0.07	-0.127	0.047	0.036	0.107	0.025	-0.045	0.155
TELO2 (UniProt Q9Y4R8)	-0.05	-0.211	-0.015	-0.004	0.03	-0.019	0.2	0.145	0.049	-0.057	-0.026	0.113	0.098	-0.103	-0.16	-0.122	0.004	-0.125	0.007	-0.023
SYNE2 isoform 2 (UniProt Q8WXH0)	-0.121	-0.005	0.156	0.071	-0.109	0.029	-0.045	0.049	-0.107	-0.006	0.112	0.048	-0.057	-0.185	-0.054	0.34	0.078	-0.004	-0.133	0.205
TBRG4 (UniProt Q969Z0)	-0.093	-0.431	-0.345	0.044	-0.177	-0.25	0.008	-0.144	0.071	-0.062	0.062	-0.551	-0.007	-0.021	0.032	-0.274	-0.121	0.073	-0.051	-0.036
TIAL1 isoform 2 (UniProt Q01085)	0.015	0.025	0.036	-0.052	-0.019	0.077	0.066	-0.042	-0.034	-0.014	0.033	0.037	-0.016	0.026	-0.064	0.076	-0.007	0.02	0.029	0.01
SPAG9 (UniProt O60271)	0.014	-0.037	-0.047	0.003	0.02	-0.044	0.049	0.034	0.023	-0.011	0.005	-0.041	-0.011	0	-0.034	-0.034	-0.01	-0.031	-0.026	0.041
SNX3 (UniProt O60493)	-0.086	0.038	-0.016	-0.005	0.018	-0.067	0.081	0.026	0.194	-0.079	-0.049	0.012	0.022	0.075	0.074	-0.08	0.01	0.056	-0.026	-0.03
SREK1 isoform 2 (UniProt Q8WXA9)	-0.034	-0.106	0.005	0.061	-0.422	-0.371	0.083	0.013	0.059	-0.007	0.26	-0.1	0.053	0.086	-0.096	-0.072	0.066	0.06	0.108	-0.001
STARD3NL (UniProt O95772)	0.103	-0.004	-0.01	-0.05	0.013	-0.007	-0.164	-0.052	0.068	-0.046	-0.005	-0.082	-0.054	-0.19	-0.056	0.095	0.048	0.075	-0.048	0.024
STXBP2 isoform 3 (UniProt Q15833)	-0.138	-0.242	-0.113	0.085	-0.091	-0.133	0.157	0.142	0.176	-0.203	0.021	0.001	-0.043	0.043	-0.034	0.045	0.043	-0.066	0.007	-0.091
SLC25A42 (UniProt Q86VD7)	0.105	0.023	0	-0.032	0.005	0.101	0.021	0.035	-0.067	0.083	0.241 (active)	-0.011	0.058	0.047	0.012	-0.029	0.063	0.043	0.084	-0.003
TIMM29 (UniProt Q9BSF4)	0.054	0.051	-0.068	0.003	-0.03	0.1	-0.008	0.002	-0.098	0.13	-0.141	0.041	-0.058	-0.096	0.01	0.021	0.039	0.073	0.014	0.051
TIMM44 (UniProt O43615)	-0.055	-0.132	-0.044	-0.055	-0.012	-0.035	-0.12	-0.057	0.054	0.007	0	-0.229	0.027	-0.042	-0.021	-0.296 (active)	-0.135	0.017	-0.073	-0.041
SUCLG1 (UniProt P53597)	0.042	0.019	-0.028	-0.005	0.015	-0.057	0.016	-0.006	-0.001	0.016	-0.046	-0.107	0.004	-0.107	0.037	0.051	-0.01	0.041	-0.043	0.003
TBCD (UniProt Q9BTW9)	0.003	-0.056	-0.096	0.05	-0.016	-0.056	0	-0.031	0.018	-0.007	-0.017	-0.063	0.049	-0.091	-0.078	-0.006	0.022	0.023	-0.024	0.04
